Experimental data from the supplement of paper PMC3334620.
Whole data set: some 33,000 sequences, median “E-score (-0.5 to 0.5)” near -0.054, cut for the highest 2% near 0.35. For the sample, the highest values were picked, then their nearest neighbours and some sequences at random.

target: T1, Stb5 (UniProt P38699); test: PBM E-score (8-mer binding enrichment) (E-score (-0.5 to 0.5)); higher = stronger / more preferred TF binding; settings: protein concentration: 200 nM; construct: GST-full length
T1 sequence: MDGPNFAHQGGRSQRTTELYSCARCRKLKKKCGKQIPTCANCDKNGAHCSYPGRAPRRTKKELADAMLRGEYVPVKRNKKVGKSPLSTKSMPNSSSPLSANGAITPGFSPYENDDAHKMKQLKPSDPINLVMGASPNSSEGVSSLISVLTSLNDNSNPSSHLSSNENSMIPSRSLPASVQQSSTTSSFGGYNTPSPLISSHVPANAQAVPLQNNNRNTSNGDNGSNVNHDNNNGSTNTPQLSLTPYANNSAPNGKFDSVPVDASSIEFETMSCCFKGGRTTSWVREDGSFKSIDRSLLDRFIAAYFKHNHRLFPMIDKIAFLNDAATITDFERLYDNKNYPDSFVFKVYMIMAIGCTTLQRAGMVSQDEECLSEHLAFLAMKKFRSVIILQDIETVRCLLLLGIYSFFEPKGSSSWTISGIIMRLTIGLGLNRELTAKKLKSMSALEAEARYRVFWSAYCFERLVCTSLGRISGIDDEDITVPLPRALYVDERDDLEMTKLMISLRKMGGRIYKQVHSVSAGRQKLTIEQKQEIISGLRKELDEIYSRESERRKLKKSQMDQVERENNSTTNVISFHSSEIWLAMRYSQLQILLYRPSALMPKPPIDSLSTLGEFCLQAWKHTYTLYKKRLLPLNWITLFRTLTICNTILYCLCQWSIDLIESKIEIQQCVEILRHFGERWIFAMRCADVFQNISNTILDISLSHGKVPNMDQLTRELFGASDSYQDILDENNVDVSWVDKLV
Experimental: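 Universal 'all 10-mer' protein binding microarrays (Agilent AMADID 015681) probed with GST-tagged S. cerevisiae TFs (full-length or DBD) made by in vitro transcription/translation (PURExpress), about 100-200 nM. Bound TF was detected with fluorescent anti-GST. Each ungapped 8-mer (which stands for itself and its reverse complement) is scored by the PBM enrichment score (E-score), a modified Wilcoxon-Mann-Whitney statistic from -0.5 to +0.5, computed with the Universal PBM Analysis Suite. Scale: above 0.35 generally sequence-specific binding.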

Row | Sequence | PBM E-score
1 | CGGTTCTA | 0.36
2 | CCCCCGCA | 0.154
3 | GACATCCA | -0.0118
4 | CACGCTGG | -0.14
5 | AATGGTGA | -0.231
6 | ACAAAGAG | -0.148
7 | CGGACCGC | 0.298
8 | ATAGCGCG | 0.0127
9 | ATGGTCAG | -0.183
10 | GTCGGAAA | 0.274
11 | GATTAGTA | 0.0787
12 | AACCCCCC | 0.0126
13 | CGGTGTCC | 0.369
14 | ATAACACG | -0.0233
15 | ATCGGGGA | 0.307
16 | ATATCACC | 0.436
17 | CGTCCCGC | 0.2
18 | AGAGCAGA | -0.138
19 | CGGGGGCA | 0.275
20 | CCGCCGGA | 0.309
21 | GTACCGAA | 0.145
22 | AAATCCGA | 0.332
23 | AAAAGCCG | 0.38
24 | CAACAATG | -0.0552
25 | AACCGTTC | 0.128

Row | Sequence | PBM E-score
26 | AGGGCGCC | -0.0741
27 | ATAACCCA | -0.157
28 | CGCGTCTC | 0.0131
29 | ATAAATCA | -0.129
30 | AACCTCCC | -0.0946
31 | CGGCTATA | 0.367
32 | GGGTGACA | 0.0889
33 | GACCGGAA | 0.21
34 | CGACGGTA | 0.352
35 | CCCTCCGG | 0.122
36 | ATCGCCGA | 0.387
37 | ACGCCCGC | 0.28
38 | CCCGCTGC | 0.209
39 | GCGCCGCA | 0.268
40 | GATCGGAC | 0.415
41 | ATCCTATA | -0.0861
42 | ACCGACCC | 0.361
43 | AACACCTG | 0.179
44 | CCTCGGTA | 0.223
45 | ACGGCGTA | 0.0801
46 | GTCCGCTA | 0.374
47 | ATTTATTG | -0.0662
48 | AGACCGAC | 0.385
49 | CTTAAACC | -0.0424
50 | TCGCCCCA | -0.317

Row | Sequence | PBM E-score
51 | ATGTCCCG | 0.219
52 | AATTGAAA | -0.198
53 | AAGGCCCG | 0.359
54 | ACTCAAGG | -0.223
55 | TAGTCGAA | -0.0837
56 | CTATCGGA | 0.402
57 | GAGATACC | 0.168
58 | CCCGACAG | 0.305
59 | CCCGGACA | 0.315
60 | GGACCGCC | 0.288
61 | ACTATTCA | -0.084
62 | ACGGGGAC | 0.241
63 | AGCGGCGG | 0.401
64 | GGTCGGTA | 0.319
65 | CTATAATC | 0.019
66 | AATCTTGG | -0.0505
67 | ACGGTGAT | 0.367
68 | GTCCTCTA | -0.159
69 | GGGCGCCC | 0.147
70 | CACCGCCC | 0.41
71 | AGTCGGAA | 0.221
72 | AAATCCGT | 0.281
73 | TCAAGTAA | -0.0626
74 | CGCACCGC | 0.352
75 | ATGTGCTC | -0.151

Row | Sequence | PBM E-score
76 | CACCACAA | -0.0283
77 | CACCGCTA | 0.388
78 | AGACGGTC | 0.142
79 | GGTGATAC | 0.369
80 | ATAGCCGA | 0.216
81 | GAAGTTCA | -0.189
82 | CAACCCGC | 0.169
83 | ATTACCCC | 0.362
84 | CATCCCGC | 0.155
85 | ACGAGAAT | 0.00633
86 | AGCACCCG | 0.153
87 | TCCGACGA | 0.252
88 | AATGCGGA | 0.2
89 | ACTACAGT | -0.24
90 | AAACCCCT | 0.153
91 | CGGAAGTA | 0.352
92 | AGGGCCGA | 0.354
93 | CGGATCCG | 0.124
94 | AGTCCGAT | 0.414
95 | CAAACACC | 0.352
96 | AGGGCCGG | 0.271
97 | CGGGCCGC | 0.195
98 | ATCACCGA | 0.433
99 | CCGCGGTC | 0.32
100 | ACGGTACG | 0.214

Row | Sequence | PBM E-score
101 | CTGCTGGC | -0.124
102 | CGCGGGGA | 0.305
103 | AGGTGCGA | 0.0754
104 | GACCGACA | 0.341
105 | CGGGATTA | 0.471
106 | GAGGTATC | -0.0164
107 | ACAGCCCC | -0.0495
108 | AGTCGGCA | 0.325
109 | ATATATCA | 0.0402
110 | CGGTATCC | 0.211
111 | ACGATTAT | 0.0316
112 | AATGACCT | -0.0215
113 | CCCACCGA | 0.118
114 | AAGTTCCT | -0.098
115 | GGTCCGGA | 0.391
116 | GCACGTGA | -0.337
117 | GGGGCGGA | 0.293
118 | CCTGACCA | -0.291
119 | GCCAGCGC | -0.00309
120 | CGTTCCGA | 0.00452
121 | AGGTCCCA | -0.357
122 | CCGTCCGC | 0.292
123 | AAAGTATG | -0.172
124 | GTGGTCAA | -0.291
125 | CTCCGGAG | 0.283

Row | Sequence | PBM E-score
126 | ATACCGAT | 0.353
127 | TAGGACAA | -0.287
128 | CTAAAGCC | 0.228
129 | AAGTCCGA | 0.459
130 | ATTCAAAG | -0.12
131 | AGCGGACG | 0.284
132 | ATTGGAGC | -0.193
133 | CCGCCGTC | 0.29
134 | CGTTACCA | -0.112
135 | GTCCGGAC | 0.348
136 | ACATACCG | 0.28
137 | CGGCGCCA | 0.377
138 | GATGAGAC | -0.136
139 | ATCTTTGA | -0.157
140 | AGAGATAT | -0.194
141 | GCTTTTAC | 0.265
142 | TGACCTAA | -0.117
143 | GGGTGTAA | 0.251
144 | CAATTAAA | -0.00358
145 | ACGGACAC | 0.215
146 | GCTGCTAA | 0.122
147 | CCAAGCAA | -0.148
148 | CAAGATGA | -0.286
149 | CAGACCGG | 0.272
150 | GGAGTTAC | 0.365

Row | Sequence | PBM E-score
151 | ACGGACCA | 0.237
152 | CGGAGTGC | 0.198
153 | AAACCCGA | 0.395
154 | GACGGACA | 0.372
155 | CAGTCCGA | 0.273
156 | GGGATTTA | 0.351
157 | AACCGCTG | 0.0244
158 | AAAAACCC | 0.226
159 | CCGCTCCG | 0.361
160 | AACCGGTA | 0.261
161 | AGCCCCCG | 0.173
162 | GTGAGCAA | -0.0477
163 | GAGTAGCC | -0.178
164 | CGACCTAA | 0.017
165 | CGTCGTAC | 0.0941
166 | AATGCCCT | -0.168
167 | ACCGTCGG | 0.392
168 | GACACCGA | 0.442
169 | GCTTCGAA | -0.0877
170 | CGCACGAA | -0.0424
171 | ACCGGACT | 0.376
172 | AATTCCCG | 0.363
173 | CGTGCCGC | 0.249
174 | AAGTCCTA | 0.0926
175 | ATCGATAA | -0.139

Row | Sequence | PBM E-score
176 | GATCGGGC | 0.301
177 | GCCCGACA | 0.334
178 | CACAACGG | 0.166
179 | AGTGGCAA | -0.04
180 | CAAGTCCA | -0.171
181 | AGAATGGG | -0.212
182 | ATAAAGCG | 0.236
183 | AAAACGGC | 0.21
184 | ACTCATAT | -0.0119
185 | GACCGGTA | 0.231
186 | AGCATCGG | 0.214
187 | GAGTGGGC | 0.0251
188 | CACTCCGC | 0.307
189 | AGGACTGA | -0.184
190 | AGCGCCTC | -0.0428
191 | CGTTTGGC | 0.0428
192 | GGACCGAC | 0.318
193 | CCATACCG | 0.202
194 | CGCCGCCA | 0.348
195 | GTAACTAC | 0.109
196 | CGTCCGAC | 0.281
197 | AACGCCGC | 0.448
198 | AACGGGGA | 0.288
199 | AAGACCAT | -0.18
200 | CATACTGC | -0.045

Row | Sequence | PBM E-score
201 | AAAGACCC | 0.0704
202 | ACCGGCGT | 0.365
203 | GTCGGTCA | 0.259
204 | CGCCGACG | 0.395
205 | AACACCAG | 0.011
206 | TAATAAGA | 0.0281
207 | ACCAGATC | -0.153
208 | CCCCCGGG | 0.237
209 | ATGCGGTA | 0.243
210 | ACGCCGGG | 0.306
211 | AGCGCCAC | 0.162
212 | GCCTCGCA | -0.0909
213 | CCCGGACC | 0.185
214 | AATATTAA | 0.0579
215 | AGGGGATA | 0.0586
216 | CTGTCGGA | 0.349
217 | AAGTAGCG | 0.0894
218 | CGGTGTCA | 0.471
219 | GTTACCGA | 0.197
220 | CTTCCCGC | 0.129
221 | CTCGCCGC | 0.0978
